Data as given in PubChem BioAssay (NCATS).
Several values for one entry are separate records, joined by “and”; a condition that tells them apart may be missing. Equal entries are not always repeated. Results filed as inconclusive are left out. This is one part of the list. Activity calls are given as the source filed them. Unless noted, calls follow the shape of the dose curve; as a rule, active = well fitted curve in either direction with a large enough effect (not every such curve was filed as active); inconclusive = small, poorly fitted or top-dose-only effect, or another doubt; inactive = flat fitted curve, though single readings scatter.

Tests used:
[1] = molecular target: Fructose-bisphosphate aldolase A (Oryctolagus cuniculus) (UniProt P00883); assay: qHTS Assay for Inhibitors of Fructose-1,6-bisphosphate Aldolase from Giardia Lamblia: Rabbit FBPA Selectivity (AID 2794; active = well fitted curve in the direction sought with a large enough effect; an effect the other way counts as inactive or inconclusive; also: % is scaled to controls: 0 for no effect and ±100 for the full control effect; nearly all actives have a fitted effect of over 60% in size)
Summary of the method: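 Glyceraldehyde-3-phosphate-coupled detection measures rabbit Class I aldolase turnover via AmpLite Red fluorescence. Compounds (final up to 57.5 uM) preincubated 10 min; signal read 20 min post-substrate at RT.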

[2] = qHTS screen for small molecules that inhibit ELG1-dependent DNA repair: Hit Confirmation in Cell-Based Luciferin Assay (AID 624247; active = well fitted curve in the direction sought with a large enough effect; an effect the other way counts as inactive or inconclusive; also: % is scaled to controls: 0 for no effect and ±100 for the full control effect)
Summary of the method: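 Luciferin substrate reagent dispensed first, then compounds or DMSO vehicle pin-transferred, then luciferase enzyme added; luminescence read on a CCD-based plate reader.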

[3] = molecular target: ATPase family AAA domain-containing protein 5 (Homo sapiens) (UniProt Q96QE3); assay: HTS assay for small molecules that inhibit ELG1-dependent DNA repair in human embryonic kidney (HEK293T) cells expressing luciferase-tagged ELG1: Hit Confirmation (AID 624248; active = well fitted curve in the direction sought with a large enough effect; an effect the other way counts as inactive or inconclusive; also: potency is read from the fitted curve at half-maximal effect; nearly all actives have a fitted effect of over 55% in size); settings: HEK293T ELG1-luciferase levels, luminescence; cells co-treated with 5-fluorouridine
Summary of the method: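 Suppression of ELG1-luciferase signal was read by ONE-Glo luminescence in HEK293T reporter cells after 16 h at 37 C co-treatment with compound and 5-fluorouridine as DNA-damaging agent.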

[4] = molecular target: ATPase family AAA domain-containing protein 5 (Homo sapiens) (UniProt Q96QE3); assay: qHTS screen for small molecules that inhibit ELG1-dependent DNA repair in human embryonic kidney (HEK293T) cells expressing luciferase-tagged ELG1: Hit Confirmation using MMS Stimulated ELG1 (AID 624249; active = well fitted curve in the direction sought with a large enough effect; an effect the other way counts as inactive or inconclusive; also: potency is read from the fitted curve at half-maximal effect; nearly all actives have a fitted effect of over 60% in size); settings: HEK293T luciferase-tagged ELG1 level
Summary of the method: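 ELG1-luciferase HEK293T cells were plated at 2,000 cells/well, and about 5 h later test compounds were pin-transferred alongside MMS (final 10 µM). After 16 h, luciferase activity was read with Amplight reagent; hits suppress the signal.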

[5] = qHTS screen for small molecules that inhibit ELG1-dependent DNA repair: Hit Confirmation with MMS Viability (AID 624251; active = well fitted curve in the direction sought with a large enough effect; an effect the other way counts as inactive or inconclusive;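 also: potency is read from the fitted curve at half-maximal effect; viability read 16 h after compound addition; nearly all actives have a fitted effect of over 60% in size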); settings: Cell viability with MMS
Summary of the method: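 Under 10 µM MMS, compounds were tested on ELG1-luc HEK293T cells seeded at 2,000 cells/well; survival was determined by CellTiter-Glo luminescence 16 h post-addition.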

[6] = molecular target: Luciferin 4-monooxygenase (Photinus pyralis) (UniProt P08659); assay: qHTS screen for small molecules that inhibit ELG1-dependent DNA repair: Hit Confirmation in Biochemical Luciferin Assay (AID 624253; active = well fitted curve in the direction sought with a large enough effect; an effect the other way counts as inactive or inconclusive; also: % is scaled to controls: 0 for no effect and ±100 for the full control effect)
Summary of the method: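 Counter-screen against purified firefly luciferase: substrate reagent dispensed first, then compound or DMSO by pintool, then luciferase enzyme added. Luminescence read on a CCD-based imager.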

[7] = molecular target: Lysosomal acid glucosylceramidase (Homo sapiens) (UniProt P04062); assay: Glucocerebrosidase-p2 (AID 348; in the data active = potency below about 10 µM; also: potency is read from the fitted curve at half-maximal effect); settings: purified GBA, blue fluorogenic substrate, 40 min
Sequence of Lysosomal acid glucosylceramidase (Homo sapiens) (P04062 whole entry, looked up): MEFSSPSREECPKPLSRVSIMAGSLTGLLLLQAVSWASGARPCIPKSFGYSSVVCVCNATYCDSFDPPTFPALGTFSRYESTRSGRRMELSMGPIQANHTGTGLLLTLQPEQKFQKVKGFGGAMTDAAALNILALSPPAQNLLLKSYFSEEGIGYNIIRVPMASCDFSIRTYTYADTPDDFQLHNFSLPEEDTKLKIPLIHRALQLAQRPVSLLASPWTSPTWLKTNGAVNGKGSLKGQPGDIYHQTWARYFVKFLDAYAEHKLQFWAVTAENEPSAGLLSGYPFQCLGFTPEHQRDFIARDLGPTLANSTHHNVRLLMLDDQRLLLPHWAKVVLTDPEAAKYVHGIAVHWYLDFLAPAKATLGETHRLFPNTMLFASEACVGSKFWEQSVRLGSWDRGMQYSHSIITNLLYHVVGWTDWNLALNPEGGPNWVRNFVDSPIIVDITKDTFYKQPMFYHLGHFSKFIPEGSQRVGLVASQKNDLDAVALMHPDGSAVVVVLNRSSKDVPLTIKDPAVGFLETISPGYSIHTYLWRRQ
Summary of the method: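 Compounds titrated from 0.6 nM upwards against 0.2 nM enzyme in pH 5.9 citric acid/KH2PO4, taurocholate, tween-20; blue fluorogenic substrate 80 uM, 40 min room temperature, stopped and read Ex 365/Em 440 for AC50.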

[8] = AP1 Signaling Pathway (AID 357); settings: ME-180 AP-1-bla reporter, EGF-induced, beta-lactamase ratio, 5 h; also: % is scaled to controls: 0 for no effect and ±100 for the full control effect
Summary of the method: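 ME-180 cells with beta-lactamase reporter under AP-1 response element, stimulated with EC50 EGF; compounds tested in titration series, 5 h at 37 °C. CCF4 substrate added 2.5 h at room temperature; 460/530 nm emission ratio gave %activity and AC50.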

[9] = molecular target: Cytochrome P450 1A2 (Homo sapiens) (UniProt P05177); assay: p450-cyp1a2 (AID 410; calls by dose curve; also: potency is read from the fitted curve at half-maximal effect;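 as to activity change, negative = inhibition: -100% = full effect of reference inhibitor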)
Sequence of Cytochrome P450 1A2 (Homo sapiens) (P05177 whole entry, looked up): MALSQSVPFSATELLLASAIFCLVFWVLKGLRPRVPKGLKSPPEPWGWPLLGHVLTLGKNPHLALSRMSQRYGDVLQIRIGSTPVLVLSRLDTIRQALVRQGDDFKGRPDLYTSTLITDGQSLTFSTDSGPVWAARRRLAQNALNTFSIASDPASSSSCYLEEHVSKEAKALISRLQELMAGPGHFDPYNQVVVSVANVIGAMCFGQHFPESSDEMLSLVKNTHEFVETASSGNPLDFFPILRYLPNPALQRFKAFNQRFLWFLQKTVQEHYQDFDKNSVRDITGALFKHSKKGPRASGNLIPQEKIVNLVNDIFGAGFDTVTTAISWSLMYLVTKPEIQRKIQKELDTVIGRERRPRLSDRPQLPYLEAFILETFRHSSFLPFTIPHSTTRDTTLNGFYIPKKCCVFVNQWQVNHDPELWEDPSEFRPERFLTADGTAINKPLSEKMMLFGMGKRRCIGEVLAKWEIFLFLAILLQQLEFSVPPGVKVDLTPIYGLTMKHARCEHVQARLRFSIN
Summary of the method: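 Human CYP1A2 (20nM) demethylated Luciferin-ME at its Km (100uM) in 100mM KPO4. After 10 min compound preincubation, NADPH regeneration ran the reaction 60 min at room temperature. Luciferin was read by luminescence, normalized to 57 uM furafylline.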

[10] = Stat Signaling Pathway (AID 446); settings: ME-180 (cervical carcinoma) SIE beta-lactamase reporter, IL-6 stimulated, 5 h;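 also: ME-180 cervical cancer cells given 40 pM IL-6 alongside compound; SIE-controlled beta-lactamase reporter measured as 460/530 nm FRET emission ratio; % is scaled to controls: 0 for no effect and ±100 for the full control effect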
Summary of the method: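 IL-6/STAT signaling read in ME-180 cells via an SIE beta-lactamase reporter. Stimulus was 40 pM IL-6 (its AC50) for 5 hrs, so both activation and inhibition register.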

[11] = molecular target: Glucocorticoid receptor (Homo sapiens) (UniProt P04150); assay: GR-GFP Redistribution (AID 450;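 active = compounds whose dose series gives a full or clear partial fitted curve of increased nuclear translocation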; also: potency is read from the fitted curve at half-maximal effect); settings: U2OS GR-GFP nuclear translocation, laser cytometry, 2 h
Sequence of Glucocorticoid receptor (Homo sapiens) (P04150 whole entry, looked up, the tested form may be a part): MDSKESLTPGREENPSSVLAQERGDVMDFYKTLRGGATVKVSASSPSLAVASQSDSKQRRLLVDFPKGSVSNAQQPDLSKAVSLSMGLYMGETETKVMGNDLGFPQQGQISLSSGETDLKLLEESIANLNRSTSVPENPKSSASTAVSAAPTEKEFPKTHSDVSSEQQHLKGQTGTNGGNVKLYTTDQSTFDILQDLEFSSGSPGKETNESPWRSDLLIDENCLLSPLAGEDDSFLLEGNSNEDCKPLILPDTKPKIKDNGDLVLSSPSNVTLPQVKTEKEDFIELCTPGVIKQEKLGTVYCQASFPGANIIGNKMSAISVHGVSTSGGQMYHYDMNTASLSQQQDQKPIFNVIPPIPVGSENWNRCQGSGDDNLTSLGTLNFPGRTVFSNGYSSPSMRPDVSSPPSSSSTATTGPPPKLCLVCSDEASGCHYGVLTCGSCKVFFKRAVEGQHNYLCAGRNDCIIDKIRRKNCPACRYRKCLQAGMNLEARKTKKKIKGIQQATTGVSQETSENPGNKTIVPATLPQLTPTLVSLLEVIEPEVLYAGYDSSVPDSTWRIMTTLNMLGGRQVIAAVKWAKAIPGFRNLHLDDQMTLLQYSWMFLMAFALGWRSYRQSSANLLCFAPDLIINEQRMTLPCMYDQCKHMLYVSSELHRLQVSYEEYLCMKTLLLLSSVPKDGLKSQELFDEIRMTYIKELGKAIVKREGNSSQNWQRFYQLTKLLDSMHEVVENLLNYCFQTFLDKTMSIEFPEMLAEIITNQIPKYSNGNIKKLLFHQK

[12] = molecular target: Glucocorticoid receptor (Homo sapiens) (UniProt P04150); assay: GR-EFC Redistribution (AID 451; calls by dose curve; also: potency is read from the fitted curve at half-maximal effect); settings: CHO-K1 GR-EFC translocation, beta-gal luminescence, 2 h
Summary of the method: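 Translocation of GR-ED fusion to nuclear EA restores b-gal, read by luminescence after 1 h room-temperature detection. Engineered CHO-K1 biosensor cells, 1,000/well, exposed 2 h at 37 C to titrations up to 46 uM final.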

[13] = molecular target: Mitogen-activated protein kinase 10 (Mus musculus) (UniProt Q61831); assay: JNK3 AlphaScreen Assay (AID 530)
Summary of the method: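 Room-temperature AlphaScreen kinase assay; pre-activated HepG2 lysate as JNK3 source, biotin-GST-cJun(1-79) substrate, 10 uM ATP, compound 15 min preincubation.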

[14] = molecular target: 3',5'-cyclic-AMP phosphodiesterase 4B (Homo sapiens) (UniProt Q07343); assay: qHTS Assay for Inhibitors of PDE-IV (AID 607; active = well fitted activation curve with a large enough effect in the main read-out, with a control signal flat, not every such curve was filed as active; also: % of control where 0% means no effect)
Sequence of 3',5'-cyclic-AMP phosphodiesterase 4B (Homo sapiens) (Q07343 whole entry, looked up): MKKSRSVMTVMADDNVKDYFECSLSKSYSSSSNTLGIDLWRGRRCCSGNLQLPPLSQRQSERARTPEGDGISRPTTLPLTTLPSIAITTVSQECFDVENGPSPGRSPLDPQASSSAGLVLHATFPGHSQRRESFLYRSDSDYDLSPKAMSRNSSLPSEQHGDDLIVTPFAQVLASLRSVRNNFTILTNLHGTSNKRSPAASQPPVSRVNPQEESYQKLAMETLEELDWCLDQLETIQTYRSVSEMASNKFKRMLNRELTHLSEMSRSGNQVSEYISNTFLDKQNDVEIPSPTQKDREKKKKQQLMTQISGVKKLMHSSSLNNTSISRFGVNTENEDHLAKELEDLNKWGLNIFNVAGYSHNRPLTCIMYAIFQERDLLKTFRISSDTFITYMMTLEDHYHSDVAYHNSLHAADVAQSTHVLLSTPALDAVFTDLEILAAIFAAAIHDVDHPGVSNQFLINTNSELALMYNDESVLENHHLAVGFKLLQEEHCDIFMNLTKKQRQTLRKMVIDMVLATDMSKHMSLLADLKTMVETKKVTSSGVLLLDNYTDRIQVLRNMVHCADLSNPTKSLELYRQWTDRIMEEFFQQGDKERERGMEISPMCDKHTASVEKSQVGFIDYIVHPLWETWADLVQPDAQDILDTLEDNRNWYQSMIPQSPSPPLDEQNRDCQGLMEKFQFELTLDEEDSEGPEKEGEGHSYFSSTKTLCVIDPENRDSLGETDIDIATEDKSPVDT
Summary of the method: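 Live HEK293 cells with a modified cyclic nucleotide-gated (CNG) channel report intracellular cAMP via membrane-potential dye fluorescence (ex 535/em 590 nm). Endogenous PDE-IV was targeted. Compounds were tested at up to 22.9 uM final; RO 20-1724 100 uM served as control.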

[15] = molecular target: Cytochrome P450 2C9 (Homo sapiens) (UniProt P11712); assay: qHTS Assay for Inhibitors and Substrates of Cytochrome P450 2C9 (AID 883; active = well fitted curve in the direction sought with a large enough effect; an effect the other way counts as inactive or inconclusive; also: % is scaled to controls: 0 for no effect and ±100 for the full control effect; nearly all actives have a fitted effect of over 60% in size)
Sequence of Cytochrome P450 2C9 (Homo sapiens) (P11712 whole entry, looked up): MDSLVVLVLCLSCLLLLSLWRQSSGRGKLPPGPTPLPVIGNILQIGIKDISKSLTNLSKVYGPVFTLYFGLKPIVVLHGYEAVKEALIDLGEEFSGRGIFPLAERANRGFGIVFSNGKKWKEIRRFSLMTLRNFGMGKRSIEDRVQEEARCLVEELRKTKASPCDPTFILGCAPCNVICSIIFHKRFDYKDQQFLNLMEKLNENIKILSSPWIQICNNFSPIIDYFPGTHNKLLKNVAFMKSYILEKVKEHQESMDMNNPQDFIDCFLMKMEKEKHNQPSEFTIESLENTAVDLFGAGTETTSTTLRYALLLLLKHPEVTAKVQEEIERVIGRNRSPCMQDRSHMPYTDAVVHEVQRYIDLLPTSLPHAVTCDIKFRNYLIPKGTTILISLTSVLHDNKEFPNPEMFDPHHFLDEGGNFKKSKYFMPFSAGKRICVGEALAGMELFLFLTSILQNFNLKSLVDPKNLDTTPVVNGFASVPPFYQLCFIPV
Summary of the method: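 Inhibition of CYP2C9 is scored as loss of luminescence, with 57uM sulphaphenazole defining 100% inhibition. Substrate Luciferin-H is used at 100uM, equal to its KM; enzyme at 10nM in 25mM KPO4, 60 min at 37C with NADPH regeneration.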

[16] = molecular target: Cytochrome P450 3A4 (Homo sapiens) (UniProt P08684); assay: qHTS Assay for Inhibitors and Substrates of Cytochrome P450 3A4 (AID 884; active = well fitted curve in the direction sought with a large enough effect; an effect the other way counts as inactive or inconclusive; also: % is scaled to controls: 0 for no effect and ±100 for the full control effect; nearly all actives have a fitted effect of over 50% in size)
Sequence of Cytochrome P450 3A4 (Homo sapiens) (P08684 whole entry, looked up): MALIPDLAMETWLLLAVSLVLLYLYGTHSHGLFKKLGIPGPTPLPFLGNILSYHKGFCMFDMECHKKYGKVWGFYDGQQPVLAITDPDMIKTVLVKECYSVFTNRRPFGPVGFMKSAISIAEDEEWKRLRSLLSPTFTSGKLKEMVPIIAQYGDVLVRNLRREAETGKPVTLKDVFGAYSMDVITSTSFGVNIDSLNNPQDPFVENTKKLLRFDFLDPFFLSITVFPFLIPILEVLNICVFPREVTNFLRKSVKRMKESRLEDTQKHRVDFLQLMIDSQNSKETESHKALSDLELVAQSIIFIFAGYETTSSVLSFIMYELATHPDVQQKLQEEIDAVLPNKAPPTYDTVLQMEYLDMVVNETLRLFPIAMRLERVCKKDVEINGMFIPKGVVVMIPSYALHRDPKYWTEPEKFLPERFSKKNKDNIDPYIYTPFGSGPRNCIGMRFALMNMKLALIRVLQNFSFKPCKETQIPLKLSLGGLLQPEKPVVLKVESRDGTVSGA
Summary of the method: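 20 nM human CYP3A4 with 25 uM Luciferin-PPXE (at KM) in 200 mM KPO4, preincubated 10 min with compound; NADPH regeneration started a 60 min RT reaction. Luciferin detected by luminescence, normalized to 57 uM ketoconazole as full inhibition.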

[17] = molecular target: Cytochrome P450 2D6 (Homo sapiens) (UniProt P10635); assay: qHTS Assay for Inhibitors and Substrates of Cytochrome P450 2D6 (AID 891; active = well fitted curve in the direction sought with a large enough effect; an effect the other way counts as inactive or inconclusive)
Sequence of Cytochrome P450 2D6 (Homo sapiens) (P10635 whole entry, looked up): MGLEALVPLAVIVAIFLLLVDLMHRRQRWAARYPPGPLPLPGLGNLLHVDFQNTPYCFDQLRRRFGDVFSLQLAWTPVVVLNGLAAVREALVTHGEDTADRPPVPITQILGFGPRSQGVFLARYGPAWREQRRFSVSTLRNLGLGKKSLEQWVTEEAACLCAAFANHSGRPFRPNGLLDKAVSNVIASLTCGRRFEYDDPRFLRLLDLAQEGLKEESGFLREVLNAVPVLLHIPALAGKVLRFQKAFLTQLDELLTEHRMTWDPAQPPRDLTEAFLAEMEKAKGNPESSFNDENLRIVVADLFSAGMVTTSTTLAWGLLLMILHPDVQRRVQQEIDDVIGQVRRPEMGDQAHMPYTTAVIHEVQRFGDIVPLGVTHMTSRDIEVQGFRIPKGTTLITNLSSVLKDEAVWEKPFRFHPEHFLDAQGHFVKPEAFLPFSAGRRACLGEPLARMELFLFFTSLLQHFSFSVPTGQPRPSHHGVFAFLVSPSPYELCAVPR
Summary of the method: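 Human CYP2D6 (5 nM) with 30 uM Luciferin-ME EGE (at Km) in 100 mM KPO4, compound preincubated 10 min, then NADPH regeneration system for 60 min at room temperature. Luciferin read by luminescence; normalized to 1.43 uM quinidine.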

[18] = molecular target: Cytochrome P450 2C19 (Homo sapiens) (UniProt P33261); assay: qHTS Assay for Inhibitors and Substrates of Cytochrome P450 2C19 (AID 899; active = well fitted curve in the direction sought with a large enough effect; an effect the other way counts as inactive or inconclusive)
Sequence of Cytochrome P450 2C19 (Homo sapiens) (P33261 whole entry, looked up): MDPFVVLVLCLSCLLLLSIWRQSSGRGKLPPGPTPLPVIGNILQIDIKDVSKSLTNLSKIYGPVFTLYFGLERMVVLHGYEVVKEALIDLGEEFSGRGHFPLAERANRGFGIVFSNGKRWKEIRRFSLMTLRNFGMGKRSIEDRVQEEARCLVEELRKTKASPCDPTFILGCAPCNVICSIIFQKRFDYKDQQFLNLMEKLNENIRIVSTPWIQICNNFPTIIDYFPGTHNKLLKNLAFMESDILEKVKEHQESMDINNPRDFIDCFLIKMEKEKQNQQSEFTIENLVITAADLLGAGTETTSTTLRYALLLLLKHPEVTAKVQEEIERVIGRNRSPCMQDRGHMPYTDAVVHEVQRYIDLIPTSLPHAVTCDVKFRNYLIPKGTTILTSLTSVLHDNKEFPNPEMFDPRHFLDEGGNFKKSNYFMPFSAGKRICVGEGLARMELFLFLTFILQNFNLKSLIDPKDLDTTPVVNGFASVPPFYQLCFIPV
Summary of the method: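 5nM enzyme + 10uM Luciferin-H EGE (=KM), 50mM KPO4; cpd pin-transferred, 10 min 37C; NADPH regen, 60 min 37C; stopped w/ luciferin detection reagent, 20 min; luminescence. Normalized to 57uM ketoconazole (AC100).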

[19] = NFAT Signaling Pathway (AID 444); settings: Jurkat NFAT-bla M1, carbachol, beta-lactamase ratio, 5 h; at 7.69 µM (top of the series) unless noted
Summary of the method: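 Read-out: CCF4 FRET ratio (460 nm/530 nm) after 1 h RT dye loading, used for %activity and AC50 from titration series. Cells: Jurkat NFAT-β-lactamase/M1 line, treated with compound plus 1 uM carbachol for 5 h, 37 °C.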

[20] = molecular target: Fructose-bisphosphate aldolase (Giardia intestinalis (strain ATCC 50803 / WB clone C6)) (UniProt A8B2U2); assay: qHTS Assay for Inhibitors of Fructose-1,6-bisphosphate Aldolase from Giardia Lamblia: Primary screen confirmation (AID 2787; active = well fitted curve in the direction sought with a large enough effect; an effect the other way counts as inactive or inconclusive;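 also: aldolase product measured through coupled diaphorase step turning resazurin into fluorescent resorufin; % is scaled to controls: 0 for no effect and ±100 for the full control effect; nearly all actives have a fitted effect of over 45% in size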)
Sequence of Fructose-bisphosphate aldolase (Giardia intestinalis (strain ATCC 50803 / WB clone C6)) (A8B2U2 whole entry, looked up): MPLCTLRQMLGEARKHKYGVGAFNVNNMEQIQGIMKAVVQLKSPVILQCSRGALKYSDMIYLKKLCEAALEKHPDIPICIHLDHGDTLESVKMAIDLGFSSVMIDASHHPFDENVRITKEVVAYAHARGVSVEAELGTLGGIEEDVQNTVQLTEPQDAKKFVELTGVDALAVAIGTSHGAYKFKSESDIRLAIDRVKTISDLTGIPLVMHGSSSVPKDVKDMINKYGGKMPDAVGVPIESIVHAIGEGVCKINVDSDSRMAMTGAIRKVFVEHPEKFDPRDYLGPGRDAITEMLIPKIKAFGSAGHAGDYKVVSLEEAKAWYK
Summary of the method: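 Confirmation of primary hits by qHTS up to 57.5 uM final compound. Enzyme at 40 nM with 30 uM ZnCl2, 10 min RT pre-incubation, then substrate/coupling/resorufin-forming detection mix for 20 min before fluorescence read at 525/598 nm.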

[21] = at 7.69 µM (top of the series) unless noted

Cc1nnc(N/N=C/c2ccccn2)[nH]c1=O
inactive: outcome [1] | outcome [2] | outcome [6]
active: Potency [3] 2.23 µM | Potency [4] 2.5 µM | Potency [5] 7.06 µM

COc1ccc2cc1Oc1ccc(cc1)C[C@H]1c3cc(c(OC)cc3CCN1C)Oc1c(OC)c(OC)cc3c1[C@@H](C2)N(C)CC3
inactive: Potency [7] > 11.4 µM | activity change, negative = inhibition ([8]; at 7.69 µM (top of the series)) -3.56% | activity change, negative = inhibition ([8]; at 17.2 µM (top of the series)) -5.15% | Potency [9] | activity, negative = inhibition ([10]; at 7.69 µM (top of the series)) -1.58% | activity, negative = inhibition ([10]; at 17.2 µM (top of the series)) -5.25% | Potency [11] > 20.6 µM and > 46 µM | Potency [12] > 20.6 µM and > 46 µM and > 9.22 µM | Potency [13] | Potency [14] | Potency [15] | Potency [16] | Potency [17] | Potency [18]

CCN1CCc2c(C#N)c(NCc3ccccc3)nc(NCCO)c2C1
inactive: activity change, negative = inhibition [8, 21] -9.55% [at 17.2 µM] | activity change, negative = inhibition [19] -11% [at 17.2 µM] | activity, negative = inhibition [10, 21] -0.118% [at 17.2 µM] | Potency [11] > 20.6 µM | outcome [20]

CCC[C@H](Sc1nc(N)nc2nc[nH]c12)C(=O)O
inactive: Potency [7] > 11.4 µM | activity change, negative = inhibition [8, 21] -8.03% | Potency [9] | activity change, negative = inhibition [19] -19.8% | activity, negative = inhibition [10, 21] 6.16% | Potency [11] > 46 µM | Potency [12] > 9.22 µM | Potency [13] | Potency [14]

O=[N+]([O-])/C=C\c1cc2ccccc2[nH]1
active: Potency [9] 1.26 µM
inactive: Potency [7] > 11.4 µM | activity change, negative = inhibition [8, 21] -11.8% | activity change, negative = inhibition [19] 12.4% | activity, negative = inhibition [10, 21] 23.3% | Potency [11] > 46 µM | Potency [12] > 9.22 µM | Potency [13] | Potency [14]

CN(C)S(=O)(=O)Nc1ccccn1
inactive: Potency [7] > 11.4 µM | activity change, negative = inhibition [8, 21] 2.01% | Potency [9] | activity change, negative = inhibition [19] 17.9% | activity, negative = inhibition [10, 21] 8.85% | Potency [11] > 46 µM | Potency [12] > 9.22 µM | Potency [13] | Potency [14]

Nc1nc2c(c(=O)[nH]1)N[C@H](CCNc1ccc(C(=O)O)cc1)CN2
inactive: Potency [7] > 11.4 µM | activity change, negative = inhibition [8, 21] -0.0764% | Potency [9] | activity change, negative = inhibition [19] 14.5% | activity, negative = inhibition [10, 21] -3.77% | Potency [11] > 46 µM | Potency [12] > 9.22 µM | Potency [13] | Potency [14]

Cc1[nH]c(N)nc(=S)c1CCC(=O)O
inactive: Potency [7] > 11.4 µM | activity change, negative = inhibition [8, 21] -7.6% | Potency [9] | activity change, negative = inhibition [19] 1.85% | activity, negative = inhibition [10, 21] -3.94% | Potency [11] > 46 µM | Potency [12] > 9.22 µM | Potency [13] | Potency [14]
